Compound activity (PubChem BioAssay)
FMDV antiviral: foot and mouth disease virus antiviral activity; Potency, µM (series often up to 57.9 µM), actives largely listed as inhibitors; actives 1.2% (n = 410,000); FMDV antiviral cell-based qHTS; calls by dose curve; tested in HEK293T cells; also: read-out not given here; nearly all actives have a fitted effect of over 45% in size
Vaccinia Venus: vaccinia inhibition (Venus reporter) | actives 0.46% (n = 330,000) | AID 720580 | Vaccinia virus Venus reporter expression, fluorescence | Potency, µM (top dose mostly 36.5 µM), usual class: inhibitors; calls by dose curve; tested in A549 cells; also: nearly all actives have a fitted effect of over 30% in size
Vaccinia mCherry: inhibitors of vaccinia virus infection (mCherry reporter signal). Vaccinia virus mCherry reporter infection, fluorescence. Potency, µM (top dose mostly 36.5 µM), hits mostly inhibitors. actives 0.63% (n = 310,000). AID 720579; calls by dose curve; tested in A549 cells; also: nearly all actives have a fitted effect of over 35% in size
HCV inh: blocks hepatitis C virus. AID 651820. Huh7.5.1 HCVcc-Cre infection, luciferase reporter, 44 h. Potency, µM (highest dose often 41.8 µM), most hits filed as inhibitors. actives 3.4% (n = 340,000); active = well fitted inhibition curve with a large enough effect; inconclusive = small, poorly fitted or top-dose-only effect, or another doubt; inactive = no such curve, though single readings can be large or run the other way
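Seed cells (1,000/well) for 4 h; treat with compound and infect with HCVcc-Cre, moi about 0.5. Incubate 44 h, then detect luciferase activity.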
Lassa entry inh: inhibitors of Lassa virus binding or cell entry | Lassa virus pseudotype entry inhibition, cell reporter | Potency, µM (series often up to 37.9 µM), usual class: inhibitors | actives 1.2% (n = 300,000); calls by dose curve; tested in HEK293 cells; also: nearly all actives have a fitted effect of over 50% in size
Marburg entry inh: inhibitors of Marburg virus binding or cell entry | Potency, µM (doses to about 37.8 µM), usual class: inhibitors | actives 1.8% (n = 300,000) | AID 540276 | Marburg virus pseudotyped entry inhibition, cell reporter; calls by dose curve; tested in HEK293 cells
Of the large screens only hits and unclear results are named; the others gave an inactive call. The list is not random: actives were taken first. Their share in the collection is about 5.3%.

Cc1cc(C(N)=O)c2ccccc2n1	none (no result: FMDV antiviral)
Cc1cc2c(=Cc3ccc(N(C)C)cc3)c3ccccc3n2[n+]1C	HCV inh 1.3µM, Lassa entry inh 2.2µM, Marburg entry inh inconclusive
O=C(O)Cc1ccc2sc(-c3ccccc3)nc2c1	none
CC12CC3CC(C)(C1)CC(N)(C3)C2	Lassa entry inh inconclusive, Marburg entry inh 13µM
CCOC(=O)c1ccc(NC(=S)NCCc2ccc(F)cc2)cc1	FMDV antiviral inconclusive, HCV inh 11µM
Cc1n[nH]c(C)c1S(=O)(=O)N1CCCC(C(=O)N2CCN(c3ccc(Cl)cc3)CC2)C1 (centres undefined)	FMDV antiviral 20µM, Vaccinia Venus inconclusive, Vaccinia mCherry inconclusive, HCV inh inconclusive, Lassa entry inh inconclusive, Marburg entry inh inconclusive
O=C(N/N=C/c1ccc2cccc(OCc3ccccc3)c2n1)c1ccc(Br)cc1	FMDV antiviral inconclusive, Vaccinia Venus inconclusive, HCV inh inconclusive, Lassa entry inh inconclusive, Marburg entry inh 16µM
COc1cc(C(=O)NCC(c2ccc3c(c2)OCO3)N2CCN(C)CC2)cc(OC)c1OC (centres undefined)	none (no result: HCV inh, Marburg entry inh)
CCN(CC)C(=O)C1CCCN(c2ncnc3c2nc2n3CCCCC2)C1 (centres undefined)	Lassa entry inh inconclusive (no result: HCV inh, Marburg entry inh)
COc1ccc(C(=O)C[n+]2cc(Br)cc(Br)c2)cc1	none (no result: FMDV antiviral, HCV inh, Lassa entry inh, Marburg entry inh)
Cc1cccc(N(CC(=O)NCCSCc2cccc(Cl)c2)S(=O)(=O)c2ccccc2)c1C	Marburg entry inh inconclusive (no result: HCV inh)
O=C(Nc1ccccc1N1CCCCC1)c1ccc(-c2cccc(Cl)c2)o1	Marburg entry inh inconclusive
Cc1ccc(-c2nc(NCCN(C)C)c3ccccc3n2)cc1	Vaccinia Venus inconclusive, Vaccinia mCherry inconclusive, Lassa entry inh inconclusive, Marburg entry inh inconclusive
CNCCCCOc1ccccc1-c1ccccc1	Vaccinia Venus inconclusive, HCV inh 13µM, Lassa entry inh inconclusive, Marburg entry inh 7.1µM
COc1ccc(CN2CCN(C(=O)C3CCN(C(=O)Nc4ccccc4)CC3)CC2)cc1OC	none (no result: Vaccinia Venus, Vaccinia mCherry, Lassa entry inh, Marburg entry inh)
CCCCn1c(O)c(/C(CC)=N/N2CCCCC2c2cccnc2)c(=O)[nH]c1=S (centres undefined)	Lassa entry inh inconclusive, Marburg entry inh inconclusive
OCCNCc1c(OCc2ccc(Cl)cc2)ccc2ccccc12	HCV inh 11µM, Lassa entry inh inconclusive, Marburg entry inh 5.6µM
O=C(NC1CCCCC1)C(c1cccnc1)N(C(=O)CCl)c1ccc(F)cc1 (centres undefined)	FMDV antiviral inconclusive, Vaccinia Venus inconclusive, Vaccinia mCherry 7.9µM, HCV inh 1.1µM, Lassa entry inh inconclusive, Marburg entry inh inconclusive
COc1ccc(N(C(=O)CCl)C(C(=O)NC2CCCCC2)c2cccnc2)cc1 (centres undefined)	FMDV antiviral 11µM, Vaccinia Venus 2.8µM, Vaccinia mCherry 11µM, HCV inh 3.2µM, Lassa entry inh 13µM, Marburg entry inh inconclusive
CC1(C)CC(=O)c2cc(C(=O)N3CCCC(C)(C)C3)c(=O)n(-c3ccccc3)c2C1	none (no result: Vaccinia mCherry)
O=C(Nc1ccc2c(c1)oc1ccccc12)c1ccc(Br)o1	Vaccinia Venus inconclusive, HCV inh 18µM, Lassa entry inh inconclusive (no result: Vaccinia mCherry)
COc1ccc(OC)c(CN2C(=O)c3ccccc3C2c2nnnn2Cc2ccccc2)c1 (centres undefined)	none (no result: HCV inh, Lassa entry inh, Marburg entry inh)
O=C(Nc1ccc(N2CCN(C(=O)c3ccccc3)CC2)cc1)c1ccc(Br)o1	HCV inh inconclusive, Marburg entry inh inconclusive (no result: Vaccinia mCherry)
COc1ccc(C(=O)N/N=C\c2ccc(OC)c(COc3ccccc3Br)c2)c(OC)c1	HCV inh 18µM (no result: Vaccinia Venus, Vaccinia mCherry, Lassa entry inh, Marburg entry inh)
Cc1cc(C(=O)CSc2nc3ccccc3c(=O)[nH]2)c(C)n1CC1CCCO1 (centres undefined)	FMDV antiviral inconclusive, Vaccinia mCherry inconclusive, HCV inh 11µM, Marburg entry inh inconclusive
O=c1[nH]cnc2n[nH]nc12	none (no result: FMDV antiviral, HCV inh, Lassa entry inh, Marburg entry inh)
COc1ccc(NC(=O)c2ccccc2OCc2ccc(F)cc2)c(OC)c1	HCV inh inconclusive (no result: Lassa entry inh)
Cc1ccc2[nH]c(=O)c(CN(CCCO)Cc3nnnn3Cc3ccco3)cc2c1	none (no result: FMDV antiviral, HCV inh, Lassa entry inh, Marburg entry inh)
